Results published in PubChem BioAssay AID1053127 (Broad Institute, 2014).
Results with a measured potency or affinity are listed apart. Active and inactive are the calls of the source.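 Rule for the calls: active = compounds whose fitted curve of lowered CTGF expression reaches half effect within a set concentration limit; inconclusive = flat moderate drop in CTGF, or unreliable curve fit; inactive = the rest.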

Assay: YAP1 overexpression rescue of CTGF inhibition – DLD1 cells, RT-qPCR, cherry-pick, mechanism study for YAP1 pathway inhibitor project, dose response (AID 1053127)
Conditions: DLD1 YAP1-overexpressing, CTGF mRNA qPCR, 24 h; series mostly up to 26 µM; CTGF fold change (delta-delta-Ct), lower = inhibition: at the top concentration

| Compound | CTGF fold change (delta-delta-Ct), lower = inhibition |
| --- | --- |
| O=C(CC1CC1)N1CC(=O)N2[C@H](CO)[C@@H](c3ccc(C#Cc4cccc(F)c4)cc3)[C@H]2C1 | 0.887 unspecified (inactive) |
| C[C@@H]1CN([C@H](C)CO)C(=O)CCCn2nncc2CO[C@@H]1CN(C)C(=O)c1cc(-c2ccccc2)on1 | 0.649 unspecified (inactive) |
| C[C@@H]1CN([C@H](C)CO)C(=O)c2cccc(NC(=O)c3nc4ccccc4s3)c2O[C@H]1CN(C)C(=O)Nc1ccc2c(c1)OCO2 | 0.577 unspecified [at 23.5 µM] (inactive) |
| O=C(CC1CC1)N1CC(=O)N2[C@@H](CO)[C@H](c3ccc(/C=C/c4ccccc4)cc3)[C@@H]2C1 | 1.06 unspecified (inactive) |
| Cc1ccc(S(=O)(=O)Nc2ccc3c(c2)C(=O)N([C@H](C)CO)C[C@@H](C)[C@H](CN(C)S(=O)(=O)c2cccs2)OCCCC[C@@H](C)O3)cc1 | 1.68 unspecified (inactive) |
| COc1ccc(NC(=O)N(C)C[C@H]2Oc3c(NC(=O)CCCCCC(=O)Nc4ccccc4N)cccc3C(=O)N([C@H](C)CO)C[C@@H]2C)cc1 | 1.07 unspecified [at 23.5 µM] (inactive) |
| CCC(=O)N1C[C@H](C)[C@@H](OC)CN(C)C(=O)c2cc(NC(=O)Nc3ccc(Cl)cc3)ccc2OC[C@@H]1C | 1.62 unspecified (inactive) |
| CN1C(=O)c2cc(NC(=O)Cc3cccs3)ccc2OC[C@@H]2O[C@@H](CC(=O)NCCc3ccncc3)CC[C@H]21 | 0.98 unspecified [at 23.5 µM] (inactive) |
| Cc1cccc(-c2ccc([C@@H]3[C@@H](CO)N4CCCCN(S(=O)(=O)c5ccccc5F)C[C@@H]34)cc2)c1 | 0.962 unspecified (inactive) |
| C[C@H]1CN([C@@H](C)CO)C(=O)c2cccc(NC(=O)c3ccc(-c4nccs4)cc3)c2O[C@@H]1CN(C)C(=O)Nc1ccc(C(F)(F)F)cc1 | 0.52 unspecified (inactive) |
